According to PubChem BioAssay AID493185 (National Center for Advancing Translational Sciences (NCATS), 2011):
Activity calls are given as the source filed them. Where a call stands in place of a potency, no number is given. Calls come from the whole dose curve; as a rule, active = well fitted activation curve with a large enough effect; inconclusive = small, poorly fitted or top-dose-only effect; inactive = no such curve, though single readings can be large or run the other way.

Assay: Counterscreen for Identifying a Potential Treatment of Ataxia-Telangiectasia: Hit Validation
How it was run: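 Without cells, compounds at up to 76.7 uM final were combined with premixed anti-pKAP1/anti-KAP1 AlphaLISA bead reagents, protease inhibitors and lysis buffer; signal read after 6 hr at 25C to flag assay-platform artifacts.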
Potency is the fitted concentration of half-maximal effect.

Row | Compound | Potency
1 | Cc1ccc(C(=O)c2c(C)oc3c2C(=O)C(=O)c2ccccc2-3)cc1 | inactive
2 | Cc1[nH]c2c(C)cccc2c1CN1CCC(CO)(Cc2ccccc2)CC1 | inactive
3 | CCOc1cc(/C=C/c2nc3ccccc3c(=O)[nH]2)ccc1O | inactive
4 | COC(=O)N/N=C/c1ccccc1OCCOc1ccc(OC)cc1 | inactive
5 | O=[N+]([O-])c1ccc(F)cc1F | inactive
6 | O=C(CNCc1cccs1)Nc1cc(S(=O)(=O)N2CCCC2)ccc1Cl | inactive
7 | CCn1c(SCc2cccc(F)c2)nnc1-c1ccncc1 | inactive
8 | O=C(NCCCN1CCOCC1)c1ccc2c(c1)N(Cc1cccc(F)c1)C(=O)c1ccccc1S2 | inactive
9 | Cc1oc2ccc(OCc3ccc(Br)cc3)cc2c1C(=O)O | inactive
10 | Cc1nn(-c2ccccc2)c2nc(C(Cl)(Cl)Cl)[nH]c(=O)c12 | inactive
11 | COc1cccc(CN(C)CC(=O)NCc2ccc(F)cc2)c1OC | inactive
12 | O=C(Nc1cnn(C23CC4CC(CC(C4)C2)C3)c1)c1cnn2cccnc12 | inactive
13 | c1ccc2c(c1)nc(Nc1ccc(N3CCCCC3)cc1)c1nncn12 | inactive
14 | Cc1cc(C)c2c(Cn3ccnc3)cc(=O)oc2c1 | inactive
15 | CNC(=S)N/N=C/c1ccc2c(c1)OCCO2 | inactive
16 | O=C(C(c1ccccc1)c1ccccc1)N1CC[C@@]2(O)CCCC[C@H]2C1 | inactive
17 | COc1ccc(/C=N/Nc2nc(=O)[nH]nc2C)cc1OC | inactive
18 | CCC(=O)Nc1ccc(S(=O)(=O)c2ccc(NC(=O)CC)cc2)cc1 | inactive
19 | COc1ccc(C2(C)CC(C)(C)Nc3ccccc32)cc1 (stereo not given) | inactive
20 | COc1ccc(-n2c(C)cc(=O)[nH]c2=O)cc1 | inactive

Row | Compound | Potency
21 | C=CCSc1nc2ccccc2n1C(=O)/C=C/c1cc(OC)c(OC)c(OC)c1 | inactive
22 | Fc1ccc(C2=NOC(c3nnc(-c4ccccc4)o3)C2)cc1 (stereo not given) | inactive
23 | CCOC(=O)CNS(=O)(=O)Cc1ccccc1 | inactive
24 | Cc1cc2nc3ccc(=[N+](C)C)cc-3sc2cc1N | 26 µM (active)
25 | Cc1ccc(-c2noc(CCC(=O)NC3CCN(Cc4ccccc4)CC3)n2)cc1 | inactive
26 | O=C1C2C3C=CC(CC3)C2C(=O)N1c1cccc(Br)c1 (stereo not given) | inactive
27 | CCCN1CN(c2ccccc2)C(=S)N(c2ccccc2)C1 | inactive
28 | Fc1cccc(Cl)c1/C=C/c1cnc2ccccc2n1 | inactive
29 | CNC(=S)N(CCO)Cc1cc2cc3c(cc2[nH]c1=O)OCCO3 | inactive
30 | O=C1/C(=C/c2ccc(N3CCOCC3)o2)SC(=Nc2ccccc2)N1CCc1c[nH]c2ccccc12 | inactive
31 | N#Cc1c2c(c(-n3cnc4ccccc43)n3c1nc1ccccc13)CCC2 | inactive
32 | COc1ccccc1Nc1nc(NCCCN(C)C)nc(N)c1[N+](=O)[O-] | inactive
33 | COc1ccc(-c2nn(-c3ccccc3)cc2/C=C/C(=O)O)cc1[N+](=O)[O-] | inactive
34 | Cc1oc2c(c(C)cc3oc(=O)c(CC(=O)NCC(=O)NCC(=O)O)c(C)c32)c1C | inactive
35 | CNC(=O)c1ccc(-c2cc3onc(-c4ccccc4)c3c(=O)n2C)cc1 | inactive
36 | CCOc1ccc(C(=O)NC(=S)Nc2cccnc2)cc1[N+](=O)[O-] | inactive
37 | CCOc1cccc(C(=O)Nc2ccccc2N2CCN(C(=O)C(C)C)CC2)c1 | inactive
38 | COc1ccc(N(C)S(=O)(=O)c2cccc(C(=O)OCC(=O)NCc3ccccc3OC)c2)cc1 | inactive
39 | COc1ccccc1C1CCN(C(=O)c2ccc(Cl)cc2)CC1 | inactive
40 | Cn1c(=O)oc2cc(S(=O)(=O)N3CCc4ccccc43)ccc21 | inactive
